# High-throughput results (PubChem BioAssay)
# The list is not random: actives were taken first. Their share in the collection is about 10%.
# KB-V1 cytotox: KB-V1 MDR subline cytotoxicity | 400,000 tested, 3.4% active | KB-V1 MDR cells viability, CellTiter-Glo, 72 h | Potency, µM (titrated, usually from 46.1 µM), hits mostly cytotoxic; further: on the % scale 0 is the no-effect control and ±100 the full control effect; nearly all actives have a fitted effect of over 60% in size
#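 KB-V1, DMEM (no phenol red) + 10% FBS; cpd pin-transferred, titration series; 72 h, 37 degrees C; CellTiter-Glo, luminescence. Data normalized, curve-fit.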
# SW480 rerep: inducers of DNA re-replication in SW480 colon cancer cells; SW480 DNA re-replication, Hoechst DNA content imaging, 48 h; Potency, µM (top dose mostly 46.1 µM), inactives show at the highest dose re-replication activation, hits mostly activators; 340,000 tested, 1.8% active; further: % of control where 0% means no effect; nearly all actives have a fitted effect of over 55% in size
#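 Hoechst fluorescence of nuclei (405 nm excitation, 500-530 nm emission) measured by plate-scanning imager after 48 hr compound exposure at 37 C; re-replication scored as increased number of nuclei with elevated intensity.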
# Gal4-VP16 FLuc: counter-screen for ROR gamma inhibitors: Gal4-VP16 reporter; 310,000 tested, 3.5% active; Potency, µM (top dose mostly 53.6 µM), for inactives: at the top dose activity, negative = inhibition, hits mostly inhibitors; Drosophila S2 Gal4-VP16 UAS-luciferase, luminescence, 20 h; AID 2546;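 further: Gal4-VP16 expression switched on by copper sulfate through the metallothionein promoter; on the % scale 0 is the no-effect control and ±100 the full control effect; nearly all actives have a fitted effect of over 50% in size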
# KB-3-1 cytotox: kills parental KB-3-1 adenocarcinoma cells; KB-3-1 viability, CellTiter-Glo ATP luminescence, 72 h; Potency, µM (top dose mostly 46.1 µM), usual class: cytotoxic; 400,000 tested, 1.4% active; AID 1347075; further: on the % scale 0 is the no-effect control and ±100 the full control effect; nearly all actives have a fitted effect of over 60% in size
#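 72 h, 37 °C compound treatment of KB-3-1 parental cells; CellTiter-Glo added, 10 min, luminescence read. Data corrected against DMSO-only plates and normalized before curve fitting.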
# RORgamma inh: blocks mouse ROR gamma transcriptional activity | AID 2551 | P51450 | Potency, µM (doses to about 53.6 µM), without a hit: at the top dose activity change, negative = inhibition, actives largely listed as inhibitors | 310,000 tested, 5.4% active | Drosophila S2 Gal4-RORgamma UAS-luciferase reporter, 20 h; further: on the % scale 0 is the no-effect control and ±100 the full control effect; nearly all actives have a fitted effect of over 60% in size
# Target sequence (P51450 whole entry, looked up, the tested form may be a part): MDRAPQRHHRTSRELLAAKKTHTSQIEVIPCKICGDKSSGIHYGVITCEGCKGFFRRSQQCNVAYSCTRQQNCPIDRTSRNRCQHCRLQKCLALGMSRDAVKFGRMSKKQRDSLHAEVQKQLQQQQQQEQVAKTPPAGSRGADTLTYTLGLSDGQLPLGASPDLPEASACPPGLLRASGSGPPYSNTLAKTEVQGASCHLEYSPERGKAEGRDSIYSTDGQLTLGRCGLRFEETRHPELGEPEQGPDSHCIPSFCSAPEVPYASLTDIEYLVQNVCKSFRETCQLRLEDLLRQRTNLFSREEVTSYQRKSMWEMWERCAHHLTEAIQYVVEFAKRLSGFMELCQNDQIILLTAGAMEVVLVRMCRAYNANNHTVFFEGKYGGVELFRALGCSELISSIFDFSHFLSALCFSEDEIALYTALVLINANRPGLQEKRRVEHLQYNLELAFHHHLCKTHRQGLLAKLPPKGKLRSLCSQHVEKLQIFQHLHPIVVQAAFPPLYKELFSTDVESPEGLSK
#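 Luminescence from a UAS-regulated Photinus luciferase reporter in stably transfected Drosophila Schneider cells is measured; decreased signal marks ROR gamma inhibition. Fusion expression is induced by 700 uM copper sulfate for 20 hr.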
# MCF10A rereplic: inducers of DNA re-replication in MCF 10A breast cells; Potency, µM (titrated, usually from 46.1 µM), for the others: at the highest dose activity, positive = re-replication, most hits filed as activators; MCF 10A DNA re-replication, Hoechst nuclear intensity, 48 h; 350,000 tested, 2.9% active; further: % of control where 0% means no effect; nearly all actives have a fitted effect of over 50% in size
# Starred values were filed as active, the others as inactive; i = inactive; ? = inconclusive; . = no result shown; [ ] = another dose, or the depositor's remark. The call rests on the fitted dose curve; in most records, active means well fitted curve in the direction sought with a large enough effect; inconclusive means small, poorly fitted or top-dose-only effect, or another doubt; inactive means no such curve, though single readings can be large; an effect the other way counts as inactive or inconclusive. Potency means the concentration at half of the fitted maximal effect.
SMILES,KB-V1 cytotox,SW480 rerep,Gal4-VP16 FLuc,KB-3-1 cytotox,RORgamma inh,MCF10A rereplic
C=CCNC(=S)N/N=C/c1ccc(C(C)(C)C)cc1,?,?,0.56µM*,?,0.28µM*,9%
O=C(Oc1cccccc1=O)c1ccccc1,?,18µM*,?,i,10µM*,?
COc1cc2ncnc(NCc3cccs3)c2cc1OC,?,-24%,2%[10 µM],?,0%,2.6µM*
CCOC(=O)N1CCN(C(=O)/C(=C/c2cccc3ccccc23)NC(=O)c2ccc(OC)c(OC)c2)CC1,4.6µM*,-2%,-9%,i,20%,8%
CCN(CC)S(=O)(=O)c1ccc(C(=O)Nc2cc3oc4ccccc4c3cc2OC)cc1,i,-4%,-8%,i,6%,25%
Cc1ccc(OCCCC(=O)Nc2sc3c(c2C(N)=O)CCCC3)cc1,i,.,.,i,.,.
COc1cccc(S(=O)(=O)N(C)C[C@@H]2Oc3cc(C#CCN(C)C)ccc3S(=O)(=O)N([C@H](C)CO)C[C@@H]2C)c1,i,.,.,i,.,.
Cc1cc2nc3n(c2cc1C)CCCN3,i,0%,-10%,i,1.6µM*,17%
O=C(CCc1ccccc1)N(Cc1cccnc1)c1nc2c(F)cc(F)cc2s1,i,.,.,i,.,.
CC[C@H](C)[C@H](NC(=O)[C@H](C)NC(=O)[C@H](CC(=O)O)NC(=O)[C@H](CO)NC(=O)[C@@H](N)Cc1cnc[nH]1)C(=O)N[C@@H](Cc1ccccc1)C(=O)N[C@H](C(=O)N[C@@H](CCC(N)=O)C(=O)N[C@@H](CCC(N)=O)C(=O)N[C@@H](Cc1ccc(O)cc1)C(=O)N[C@@H](CO)C(=O)N[C@@H](CCCCN)C(=O)N[C@@H](CC(C)C)C(=O)N[C@@H](CC(C)C)C(=O)N[C@@H](C)C(=O)N[C@@H](CCCCN)C(=O)N[C@@H](CC(C)C)C(=O)N[C@@H](C)C(=O)N[C@@H](CC(C)C)C(=O)N[C@@H](CCC(N)=O)C(=O)N[C@@H](CCCCN)C(=O)N[C@@H](Cc1ccc(O)cc1)C(=O)N[C@@H](CC(C)C)C(=O)N[C@@H](C)C(=O)N[C@@H](CO)C(=O)N[C@H](C(=O)N[C@@H](CC(C)C)C(=O)NCC(=O)N[C@@H](CO)C(=O)N[C@@H](CCCNC(=N)N)C(=O)N[C@H](C(=O)N[C@@H](CO)C(=O)N1CCC[C@H]1C(=O)N1CCC[C@H]1C(=O)N1CCC[C@H]1C(N)=O)[C@@H](C)O)[C@@H](C)CC)[C@@H](C)O,.,.,-3%,.,-3%,.
O=C(COc1ccc(Cl)cc1)Nc1ncc([N+](=O)[O-])s1,13µM*,-2%,?,?,?,?
Cc1[nH][nH]c(=O)c1C(c1c(C)[nH][nH]c1=O)c1cn(Cc2ccc(F)cc2)c2ccccc12,?,9.2µM*,-19%,?,?,?
COc1ccccc1C(=O)c1cn(CC(=O)Nc2ccccc2F)c2nc(C)ccc2c1=O,i,.,.,i,.,.
C[C@H]1C(c2ccc(F)cc2)=NN(c2ccccc2)[C@@H]1CO,i,5.2µM*,?,i,-24%,10µM*
O=C(NC1CCCCCC1)C(=S)NCCc1ccccc1,i,-83%[1.84 µM],4%,i,41%,?
C/C(=N\NC(=O)c1ccc(Br)cc1)C1C(=O)c2ccccc2C1=O,?,-6%,3.5µM*,?,4µM*,?
COCCNC(=O)C1CCCN(Cc2ccccc2F)CC1 (centres undefined),i,.,.,i,.,.
Cc1cc(=O)[nH]c(NN=Cc2cc(Br)ccc2O)n1,0.58µM*,?,.,?,.,?
CCOC(=O)c1sc(NC(=O)CSc2n[nH]c(-c3ccccc3)n2)c(C#N)c1C,?,1%,5.6µM*,i,1.3µM*,8.2µM*
O=C(N/N=C/c1ccoc1)c1cc(Br)ccc1O,?,-4%,4µM*,i,3.5µM*,2%
O=C(CC12CC3CC(CC(C3)C1)C2)N/N=C\c1ccc[nH]1,i,-2%,16µM*,i,7.9µM*,-2%
COC1=CC(=O)OC(c2ccccc2C(F)(F)F)C1 (centres undefined),i,.,.,i,.,.
CCc1nc2ccc(C(=O)NCCc3ccccn3)cn2c1N(CC)Cc1cccc(Br)c1,?,.,.,i,.,.
Cc1cccc(-n2c(-c3csc(C)c3)n[nH]c2=S)c1,i,?,8.9µM*,i,4µM*,-22%
C=C(C#N)C(=O)OCC,.,.,-3%,.,13%,.
